# Reference: PubChem BioAssay (NCATS)
# Results filed as inconclusive are left out. Values without a mark were called inactive. Activity calls are given as the source filed them. The call rests on the fitted dose curve; in most records, active means well fitted cell-killing curve with a large enough effect; inconclusive means small, poorly fitted or top-dose-only effect, or effect the other way; inactive means no such curve, though single readings can be large or run the other way.
# Assay: Quantitative High-Throughput drug screen in 47 multiple myeloma cell lines against the NCATS MIPE library collection: OPM1_PLB cell viability assay (AID 1918989); further: nearly all actives have a fitted effect of over 40% in size
# Details: CellTiter-Glo, 48 h; series mostly up to 45.8 µM
# Procedure, shortened: (§1)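 500 cells/well per myeloma line exposed to pinned MIPE 4.0 compounds for 48 h at 37 °C, 5% CO2. Viability read as ATP by CellTiter-Glo luminescence, normalised to DMSO-only (100%) and media-only (0%) wells.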
# Potency means the concentration at half of the fitted maximal effect.
row,Compound,Potency
1,N[C@H](CSC(c1ccccc1)(c1ccccc1)c1ccccc1)C(=O)O,5.9 µM (active)
2,CC[C@H]1OC(=O)[C@H](C)C(=O)[C@H](C)[C@@H](O[C@H]2O[C@H](C)C[C@H](N(C)C)[C@@H]2O)[C@](C)(OC)C[C@@H](C)C(=O)[C@H](C)[C@H]2N(CCCCn3cnc(-c4cccnc4)c3)C(=O)O[C@]12C,inactive
3,COc1cccc2c1CCCC2CCCN1CCN(C2CCCCC2)CC1 (stereo not drawn),20.9 µM (active)
4,Cc1cccc(Nc2nc(-c3ccncc3)cs2)c1,14.8 µM (active)
5,CC=C(C)C(=O)O[C@H]1C(C)=C[C@]23C(=O)[C@@H](C=C(CO)[C@@H](O)[C@]12O)[C@H]1[C@@H](C[C@H]3C)C1(C)C,4.18 µM (active)
6,Nc1nc(F)nc2c1ncn2[C@@H]1O[C@H](COP(=O)(O)O)[C@@H](O)[C@H]1O,inactive
7,C=C1C(=O)OC(CCCCCCCC)C1C(=O)O (stereo not drawn),20.9 µM (active)
8,O=c1cc(-c2ccccc2)oc2cc(O)c(O)c(O)c12,11.8 µM (active)
9,CCNc1cc(NC2CCC(O)CC2)nc(Nc2ccc3c(ccn3Cc3ccccc3)c2)n1 (stereo not drawn),29.6 µM (active)
10,CC(C)C(=O)Nc1ncc(-c2cc(C(F)F)nn2-c2c(Cl)cccc2Cl)s1,20.9 µM (active)
11,O=C1Nc2ccc(Cl)cc2C(C#CC2CC2)(C(F)(F)F)O1 (stereo not drawn),20.9 µM (active)
12,CO[C@H]1C[C@@H]2CC[C@@H](C)[C@@](O)(O2)C(=O)C(=O)N2CCCC[C@@H]2C(=O)O[C@H]([C@H](C)C[C@@H]2CC[C@H](OCCO)[C@H](OC)C2)CC(=O)[C@H](C)C=C(C)[C@@H](O)[C@@H](OC)C(=O)[C@H](C)C[C@H](C)C=CC=CC=C1C,1.05 µM (active)
13,CC1(C)CCC2=C(O1)c1ccccc1C(=O)C2=O,20.9 µM (active)
14,CC(C)n1nc(-c2ccc3oc(N)nc3c2)c2c(N)ncnc21,0.001 µM (active)

# Assay: Quantitative High-Throughput drug screen in 47 multiple myeloma cell lines against the NCATS MIPE library collection: SKMM1_PLB cell viability assay (AID 1919863); further: nearly all actives have a fitted effect of over 35% in size
# Details: SKMM1 myeloma viability, CellTiter-Glo ATP, 48 h; viability: stronger effect = lower value
# Procedure, shortened: as §1
Compound,Potency,viability [%]
N[C@H](CSC(c1ccccc1)(c1ccccc1)c1ccccc1)C(=O)O,10.5 µM (active),
CC=C(C)C(=O)O[C@H]1C(C)=C[C@]23C(=O)[C@@H](C=C(CO)[C@@H](O)[C@]12O)[C@H]1[C@@H](C[C@H]3C)C1(C)C,0.0059 µM (active),
CCOC(CN1C(=O)[C@](CC(=O)Nc2ccc(C)cc2)(NC(=O)Nc2ccc(C)cc2)c2ccccc21)OCC,,93.3
CO[C@H]1C[C@@H]2CC[C@@H](C)[C@@](O)(O2)C(=O)C(=O)N2CCCC[C@@H]2C(=O)O[C@H]([C@H](C)C[C@@H]2CC[C@H](OP(C)(C)=O)[C@H](OC)C2)CC(=O)[C@H](C)C=C(C)[C@@H](O)[C@@H](OC)C(=O)[C@H](C)C[C@H](C)C=CC=CC=C1C,,83.3
O=c1cc(-c2ccccc2)oc2cc(O)c(O)c(O)c12,18.7 µM (active),
COc1ncc(-c2ccc3nccc(-c4ccnnc4)c3c2)cc1NS(=O)(=O)c1ccc(F)cc1F,0.0118 µM (active),
CCNc1cc(NC2CCC(O)CC2)nc(Nc2ccc3c(ccn3Cc3ccccc3)c2)n1 (stereo not drawn),18.7 µM (active),
Cc1ccc([C@@H]2O[C@H](CO)[C@@H](O)[C@H](O)[C@@H]2O)cc1Cc1ccc(-c2ccc(F)cc2)s1,,118
CN(C)CCC=C1c2ccccc2COc2ccc(CC(=O)O)cc21,,114
CC(C)C(=O)Nc1ncc(-c2cc(C(F)F)nn2-c2c(Cl)cccc2Cl)s1,16.6 µM (active),
COc1cc(N2CCC(N3CCN(C)CC3)CC2)ccc1Nc1ncnc(Nc2ccccc2S(=O)(=O)C(C)C)n1,23.5 µM (active),
CO[C@H]1C[C@@H]2CC[C@@H](C)[C@@](O)(O2)C(=O)C(=O)N2CCCC[C@@H]2C(=O)O[C@H]([C@H](C)C[C@@H]2CC[C@H](OCCO)[C@H](OC)C2)CC(=O)[C@H](C)C=C(C)[C@@H](O)[C@@H](OC)C(=O)[C@H](C)C[C@H](C)C=CC=CC=C1C,,66.8
CO[C@H]1C[C@@H]2CC[C@@H](C)[C@@](O)(O2)C(=O)C(=O)N2CCCC[C@@H]2C(=O)O[C@H]([C@@H](C)C[C@@H]2CC[C@H](O)[C@H](OC)C2)CC(=O)[C@H](C)C=C(C)[C@@H](O)[C@@H](OC)C(=O)[C@H](C)C[C@H](C)C=CC=CC=C1C,,82.9
c1ccc2c(-c3cnn4cc(-c5ccc(N6CCNCC6)cc5)cnc34)ccnc2c1,9.35 µM (active),
